Assay outcomes deposited in PubChem BioAssay by several laboratories.
NALP1 inh = NALP1 inflammasome inhibitors in reconstituted yeast, colorimetric, S. cerevisiae, triplicate retest; S. cerevisiae NALP1/ASC/caspase-1 growth, X-gal OD620, 72 h; inhibition, % at 10 µM; 0.61% of 280,000 active; AID 2071, 2009; in the data active = inhibition mostly above about 24%, no sharp cut-off; inactive = mostly below about 32%
NALP3 yeast inh = NALP3 inflammasome inhibitors in reconstituted yeast, primary screen, luminescence, uHTS; Yeast reconstituted NLRP3/ASC/caspase-1, beta-gal luminescence, 24 h; 0.39% of 330,000 active; inhibition, % at 10 µM; AID 2825, 2010;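 active = inhibition of 50% or more; inactive = inhibition below 50%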
PolyA inhibitor = polyadenylation inhibitors in yeast reporter cells, primary screen, luminescence, S. cerevisiae | 0.02% of 300,000 active | activity score, % at 12 µM | AID 1875, 2009 | S. cerevisiae SKY197-pL101 polyadenylation reporter, beta-gal luminescence; efflux-impaired pdr1/pdr3 knockout yeast; score 100 = 6 SD above DMSO;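 active = lowest replicate activity score at least 50, where 100 means six control SD above control mean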;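 also: yeast exposed to compound for 9 h at 30 °C; higher score means more reporter readthrough which indicates perturbed polyadenylation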
SUMO Mot1 rescue = yeast Mot1-301 growth rescue at high temperature, primary screen, SUMOylation pathway inhibitor project, S. cerevisiae, ATP luminescence, 38.5C | S. cerevisiae Mot1-301 growth rescue; percent above DMSO median, 100 means doubled | growth rescue, % at 18.8 µM | 1% of 320,000 active | AID 2716, 2010;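 active = every valid replicate shows activation above 250% relative to neutral control wells; inactive = the rest, any valid replicate at or below 250%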
Yeast Mot1 SUMO = growth restoration of Mot1-301 yeast on galactose, dose response, SUMO pathway inhibitor project, whole organism, S. cerevisiae, ATP luminescence, cherry-picked samples; shares compounds with SUMO Mot1 rescue; S. cerevisiae Mot1-301 galactose growth, 24 h; -100 = growth of slx-deleted rescue strain; growth activity, percent, % at 42 µM; 2,300 tested, under 10 active;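 active = Signal drops as the depositor expects, and the fitted half-maximal dose is no more than ten times the top valid tested dose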;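 also: more negative values mean stronger growth rescue toward the control strain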
Hits are given with their value; 0 = inactive; - = no result shown; + = active, no number. A selection: hits, their analogues and other compounds. The true share with any hit is near 1.8%.

SMILES | NALP1 inh | NALP3 yeast inh | PolyA inhibitor | SUMO Mot1 rescue | Yeast Mot1 SUMO
Cn1c(SCC(=O)Nc2nnc(-c3ccccc3)o2)nnc1C1CC1 | 0 | 0 | 0 | 545 | 0
CCCNC(=O)Cn1sc2nc(C)cc(C)c2c1=O | - | 0 | 0 | 423 | 0
NS(=O)(=O)c1ccc(Nc2c([N+](=O)[O-])cncc2[N+](=O)[O-])cc1 | 0 | 0 | 0 | 0 | -
Cc1ccc(/C=N/NC(=O)c2cc(-c3ccc(C)o3)[nH]n2)cc1 | 0 | 0 | 0 | 0 | -
CCCn1c(SC(C)C(=O)NCC2CCCO2)nc2sc(CC)cc2c1=O (stereo unspecified) | 0 | 0 | 0 | 466 | 0
O=C(O)Cc1sc(NCc2ccco2)nc1-c1ccccc1 | 0 | 0 | 0 | 0 | -
COc1ccc(NC(=O)Nc2ccc(OC)cc2)cc1 | 0 | 0 | 0 | 391 | 0
Oc1c(Br)cc(Br)cc1/C=N/N1CCN(Cc2ccccc2)CC1 | 0 | - | - | 842 | 0
COC(=O)CN1C(=O)S/C(=C/c2ccc(N3CCCCC3)o2)C1=O | 0 | 0 | 0 | 0 | -
CCc1cc2c(NCCO)ncnc2s1 | 0 | 0 | 0 | + | 0
CC(C)Cn1c(SCC(=O)N2CCc3ccccc3C2)nc2cc(Cl)ccc2c1=O | 0 | 0 | 0 | 0 | -
COc1cccc(NC(=O)C2CCN(S(=O)(=O)c3ccc4c(c3)NC(=O)CO4)CC2)c1 | 0 | 0 | 0 | - | -
CC(C)(C)NC(=O)CC1C(=O)NCCN1Cc1c(F)cccc1Cl (stereo unspecified) | 0 | 0 | 0 | 836 | 0
O=C(Nc1c(C(=O)Nc2cccc(F)c2)oc2ccccc12)c1ccc2c(c1)OCO2 | 0 | 0 | 0 | 0 | -
CC(C)(C)NC(=O)Nc1ccc(Cn2cc(C(F)(F)F)ccc2=O)cc1 | 0 | 0 | 0 | 0 | -
CCCCOc1ccc(C(=O)Nc2ccc(SC(F)F)cc2)cc1OC | 0 | 0 | 0 | 0 | -
CCc1cc2c(NCCC(=O)O)ncnc2s1 | 0 | 0 | 0 | 0 | -
CCC(C)[C@H](NC(=O)N1CC(=O)Nc2ccccc21)C(=O)Nc1ccccc1C (stereo partly specified) | 0 | 0 | 0 | 0 | -
O=C1CN(C(=O)COC(=O)c2ccccc2NCc2ccco2)c2ccccc2N1 | 0 | 0 | 0 | 728 | 0
CC(C)[C@H](NC(=O)[C@@H]1Cc2ccccc2CN1C(=O)OC(C)(C)C)C(=O)NCC1CCCO1 (stereo partly specified) | 0 | 0 | 0 | 0 | -
COc1ccccc1C(=O)NCCC(=O)N(C)CC(=O)Nc1ccc(C)cc1 | - | 0 | 0 | 0 | -
O=C(CSc1nnc(-c2ccncc2)n1CCc1ccccc1)N1CCCC1 | - | 0 | 0 | 0 | -
C=CCNC(=O)NC(=O)COC(=O)/C(C#N)=C/c1cc(C)n(CC(C)C)c1C | 0 | 0 | 0 | + | 0
O=C(NC1CCCc2ccccc21)C1CCN(S(=O)(=O)c2cccc3nonc23)CC1 (stereo unspecified) | 0 | 0 | 0 | 0 | -
O=c1c2c3c(sc2n2cnnc2n1-c1ccccc1)N(Cc1ccccc1)CCC3 | 0 | 0 | 0 | 445 | 0
SMILES | NALP1 inh | NALP3 yeast inh | PolyA inhibitor | SUMO Mot1 rescue | Yeast Mot1 SUMO
CC1CCN(CCCCOc2cccc(C(C)C)c2)CC1 | 0 | 0 | 0 | 408 | 0
O=C(Nc1ccc2oc(=O)ccc2c1)c1cc2ccccc2o1 | 0 | 0 | 0 | 0 | -
COCc1ccc(C(=O)N2CCCC(CCC(=O)NCc3ccccc3F)C2)o1 (stereo unspecified) | 0 | 0 | 0 | 0 | -
CN(C)CCOC(c1ccccc1)c1ccccc1 | - | 0 | 0 | 0 | -
CN(C)C(=O)c1cccn1-c1ncc(C(F)(F)F)cc1Cl | 0 | 0 | 0 | 0 | -
C=C(C)CSc1nnc2n(C)c(=O)c3c4c(sc3n12)CCC4 | 0 | 0 | 0 | 0 | -
Cc1ccc(C)n1-n1cnc2sc3c(c2c1=O)CCCCC3 | 0 | 0 | 0 | 596 | 0
CCOc1ccc(/C=N/NS(=O)(=O)c2ccc(C)cc2)cc1OC | 0 | 0 | 0 | + | 0
C/C(CC(=O)Nc1cccnc1)=N\NC(=O)C(C)Oc1ccc(Cl)cc1Cl (stereo unspecified) | 0 | 0 | 0 | 671 | 0
CNC(=O)c1ccc(Nc2nnc(-c3ccc(O)cc3)c3ccccc23)cc1 | 0 | 0 | 0 | 0 | -
O=C(COc1nc2ccccc2nc1N1CCOCC1)Nc1ccc(S(=O)(=O)N2CCCC2)cc1 | 0 | 0 | 0 | 0 | -
COc1cc([C@@H]2CC=C(C(=O)O)[C@H](c3ccccc3F)N2S(=O)(=O)c2ccc(C)cc2)cc(OC)c1OC | - | 0 | - | 662 | 0
CCCCC(=O)Nc1nnc(/C=C/c2ccc(OC)cc2)s1 | 0 | 0 | 0 | 714 | 0
